# “And” between values parts separate entries of the source, which are not always exact repeats. Equal entries are not always repeated. Screen size: about 5,500 compounds; about 2,000 (36%) were called active. Inconclusive results (about 18%) are left out. Rule as the data show it: active = normalized growth mostly below about 0.91 (no sharp cut-off); inconclusive = no clear call, values can overlap the other calls; inactive = mostly above about 0.92. This is one part of the list. Some structures have more than one record in an assay (separate samples or runs), and their calls can disagree.
# Assay: chemical genetic growth profiling, strain panel (AID 1159580);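 also: tested at 20 µM; growth read once vehicle control cultures reached saturation at 30 °C; 1 = growth at the plate median or of vehicle wells; lower values mean less growth of the strain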
# Details: S. cerevisiae deletion strains, growth OD
smiles,measurement,setting,value
Cc1cc2c(C(C)C)c(O)c(O)c(C=O)c2c(O)c1-c1c(C)cc2c(C(C)C)c(O)c(O)c(C=O)c2c1O,normalized growth,"locus YAL013W, strain DEP1, stronger effect = lower value",0.328 (active) and 0.919 (inactive)
same,normalized growth,"locus YAL021C, strain ccr4, stronger effect = lower value",0.423 (active) and 0.368 (active)
same,normalized growth,"locus YAL026C, strain drs2, stronger effect = lower value",0.446 (active) and 0.519 (active)
same,normalized growth,"locus YAL030W, strain snc1, stronger effect = lower value",0.842 (active) and 0.874 (active)
same,normalized growth,"locus YBL061C, strain skt5, stronger effect = lower value",0.762 (active) and 0.747 (active)
same,normalized growth,"locus YBR009C, strain hhf1, stronger effect = lower value",0.779 (active) and 0.854 (active)
same,normalized growth,"locus YBR021W, strain FUR4, stronger effect = lower value",0.953 (inactive) and 0.977 (inactive)
same,normalized growth,"locus YBR023C, strain chs3, stronger effect = lower value",0.715 (active) and 0.692 (active)
same,normalized growth,"locus YBR171W, strain sec66, stronger effect = lower value",0.862 (active) and 0.922 (inactive)
same,normalized growth,"locus YBR229C, strain ROT2, stronger effect = lower value",0.936 (inactive) and 0.948 (inactive)
same,normalized growth,"locus YBR231C, strain swc5, stronger effect = lower value",0.637 (active) and 0.64 (active)
same,normalized growth,"locus YBR279W, strain paf1, stronger effect = lower value",0.778 (active) and 0.751 (active)
same,normalized growth,"locus YCL011C, strain gbp2, stronger effect = lower value",0.819 (active) and 0.854 (active)
same,normalized growth,"locus YCL016C, strain dcc1, stronger effect = lower value",0.842 (active) and 0.831 (active)
same,normalized growth,"locus YCL029C, strain bik1, stronger effect = lower value",0.798 (active) and 0.939 (inactive)
same,normalized growth,"locus YCL061C, strain MRC1, stronger effect = lower value",0.845 (active)
same,normalized growth,"locus YCL069W, strain vba3, stronger effect = lower value",0.813 (active) and 0.879 (active)
same,normalized growth,"locus YCR088W, strain abp1, stronger effect = lower value",0.842 (active) and 0.919 (active)
same,normalized growth,"locus YDL005C, strain med2, stronger effect = lower value",0.971 (inactive)
same,normalized growth,"locus YDL035C, strain GPR1, stronger effect = lower value",0.662 (active) and 0.799 (active)
same,normalized growth,"locus YDL040C, strain nat1, stronger effect = lower value",0.943 (inactive) and 0.953 (inactive)
same,normalized growth,"locus YDL074C, strain BRE1, stronger effect = lower value",0.589 (active) and 0.751 (active)
same,normalized growth,"locus YDL101C, strain DUN1, stronger effect = lower value",0.742 (active) and 0.847 (active)
same,normalized growth,"locus YDL134C, strain PPH21, stronger effect = lower value",0.738 (active) and 0.848 (active)
same,normalized growth,"locus YDL185W, strain tfp1, stronger effect = lower value",0.926 (inactive) and 0.966 (inactive)
same,normalized growth,"locus YDL192W, strain arf1, stronger effect = lower value",0.689 (active) and 0.978 (inactive)
same,normalized growth,"locus YDR001C, strain nth1, stronger effect = lower value",0.881 (active) and 0.925 (inactive)
same,normalized growth,"locus YDR069C, strain doa4, stronger effect = lower value",0.53 (active) and 0.604 (active)
same,normalized growth,"locus YDR101C, strain arx1, stronger effect = lower value",0.849 (active) and 0.943 (inactive)
same,normalized growth,"locus YDR137W, strain rgp1, stronger effect = lower value",0.161 (active) and 0.167 (active)
same,normalized growth,"locus YDR150W, strain NUM1, stronger effect = lower value",0.785 (active) and 0.912 (inactive)
same,normalized growth,"locus YDR159W, strain sac3, stronger effect = lower value",0.653 (active) and 0.717 (active)
same,normalized growth,"locus YDR162C, strain NBP2, stronger effect = lower value",0.342 (active) and 0.819 (active)
same,normalized growth,"locus YDR195W, strain ref2",0.84 (active) and 0.864 (inactive)
same,normalized growth,"locus YDR297W, strain sur2, stronger effect = lower value",0.79 (active) and 0.863 (active)
same,normalized growth,"locus YDR318W, strain mcm21, stronger effect = lower value",0.847 (active) and 0.965 (inactive)
same,normalized growth,"locus YDR334W, strain swr1, stronger effect = lower value",0.477 (active) and 0.674 (active)
same,normalized growth,"locus YDR335W, strain msn5, stronger effect = lower value",0.677 (active) and 0.769 (active)
same,normalized growth,"locus YDR388W, stronger effect = lower value",0.793 (active) and 0.972 (inactive)
same,normalized growth,"locus YDR392W, strain spt3, stronger effect = lower value",0.56 (active) and 0.438 (active)
same,normalized growth,"locus YDR502C, strain sam2, stronger effect = lower value",0.769 (active) and 0.937 (inactive)
same,normalized growth,"locus YEL003W, strain gim4, stronger effect = lower value",0.761 (active) and 0.805 (active)
same,normalized growth,"locus YEL037C, strain rad23, stronger effect = lower value",0.786 (active) and 0.813 (active)
same,normalized growth,"locus YEL061C, strain CIN8 (second series), stronger effect = lower value",0.814 (active) and 0.916 (inactive)
same,normalized growth,"locus YEL061C, strain CIN8, stronger effect = lower value",0.777 (active) and 0.853 (active)
same,normalized growth,"locus YER015W, strain faa2, stronger effect = lower value",0.649 (active) and 0.698 (active)
same,normalized growth,"locus YER016W, strain bim1, stronger effect = lower value",0.849 (active) and 0.883 (active)
same,normalized growth,"locus YER110C, stronger effect = lower value",0.943 (inactive) and 1.02 (inactive)
same,normalized growth,"locus YER111C, strain swi4, stronger effect = lower value",0.456 (active) and 0.668 (active)
same,normalized growth,"locus YER155C, strain BEM2 (second series), stronger effect = lower value",0.674 (active) and 0.758 (active)
same,normalized growth,"locus YER155C, strain BEM2, stronger effect = lower value",0.865 (active) and 0.912 (active)
same,normalized growth,"locus YER167W, strain BCK2, stronger effect = lower value",0.83 (active) and 0.895 (active)
same,normalized growth,"locus YFR010W, strain ubp6, stronger effect = lower value",0.644 (active) and 0.732 (active)
same,normalized growth,"locus YGL078C, strain dbp3, stronger effect = lower value",0.976 (inactive) and 1.01 (inactive)
same,normalized growth,"locus YGL086W, strain mad1, stronger effect = lower value",0.937 (inactive)
same,normalized growth,"locus YGL167C, strain pmr1, stronger effect = lower value",0.868 (active) and 0.833 (active)
same,normalized growth,"locus YGL173C, strain kem1, stronger effect = lower value",0.564 (active) and 0.591 (active)
same,normalized growth,"locus YGL227W, strain vid30, stronger effect = lower value",0.953 (inactive) and 0.989 (inactive)
same,normalized growth,"locus YGL240W, strain doc1, stronger effect = lower value",0.892 (inactive) and 0.952 (inactive)
same,normalized growth,"locus YGL248W, strain PDE1, stronger effect = lower value",0.764 (active) and 0.805 (active)
same,normalized growth,"locus YGL253W, strain hxk2, stronger effect = lower value",0.629 (active) and 0.698 (active)
same,normalized growth,"locus YGR078C, strain PAC10, stronger effect = lower value",0.776 (active)
same,normalized growth,"locus YGR135W, strain pre9, stronger effect = lower value",0.821 (active) and 0.901 (inactive)
same,normalized growth,"locus YGR229C, strain SMI1, stronger effect = lower value",0.126 (active)
same,normalized growth,"locus YGR252W, strain gcn5, stronger effect = lower value",0.806 (inactive) and 0.95 (inactive)
same,normalized growth,"locus YHR013C, strain ard1, stronger effect = lower value",0.651 (active) and 0.608 (active)
same,normalized growth,"locus YHR027C, strain rpn1, stronger effect = lower value",0.56 (active) and 0.593 (active)
same,normalized growth,"locus YHR030C, strain SLT2, stronger effect = lower value",0.64 (active) and 0.992 (inactive) and 0.854 (active)
same,normalized growth,"locus YHR079C, strain IRE1 (second series), stronger effect = lower value",0.841 (active) and 0.953 (inactive)
same,normalized growth,"locus YHR079C, strain IRE1, stronger effect = lower value",1.01 (inactive)
same,normalized growth,"locus YHR094C, strain hxt1, stronger effect = lower value",0.979 (inactive) and 1 (inactive)
same,normalized growth,"locus YHR129C, strain ARP1, stronger effect = lower value",0.731 (active) and 0.811 (active)
same,normalized growth,"locus YHR142W, strain chs7, stronger effect = lower value",0.537 (active) and 0.619 (active)
same,normalized growth,"locus YHR200W, strain rpn10, stronger effect = lower value",0.876 (active) and 0.977 (inactive)
same,normalized growth,"locus YIL066C, strain RNR3, stronger effect = lower value",0.6 (active) and 0.744 (active)
same,normalized growth,"locus YIL073C, strain SPO22, stronger effect = lower value",0.421 (active) and 0.743 (inactive)
same,normalized growth,"locus YIL125W, strain kgd1, stronger effect = lower value",1.05 (inactive) and 0.996 (inactive)
same,normalized growth,"locus YIR030C, strain dcg1, stronger effect = lower value",0.89 (active) and 0.994 (inactive)
same,normalized growth,"locus YJL092W, strain hpr5, stronger effect = lower value",0.799 (active) and 0.852 (active)
same,normalized growth,"locus YJL095W, strain BCK1 (second series), stronger effect = lower value",0.644 (active) and 0.629 (active)
same,normalized growth,"locus YJL095W, strain BCK1, stronger effect = lower value",0.534 (active) and 0.961 (inactive) and 0.744 (active)
same,normalized growth,"locus YJL115W, strain asf1, stronger effect = lower value",0.794 (active) and 0.86 (active)
same,normalized growth,"locus YJL129C, strain trk1, stronger effect = lower value",0.897 (inactive) and 0.937 (inactive)
same,normalized growth,"locus YJL134W, strain LCB3, stronger effect = lower value",0.875 (active) and 0.934 (inactive)
same,normalized growth,"locus YJL154C, strain vps35, stronger effect = lower value",0.857 (active) and 0.853 (active)
same,normalized growth,"locus YJL164C, strain tpk1, stronger effect = lower value",0.774 (active) and 0.762 (active)
same,normalized growth,"locus YJL166W, strain qcr8, stronger effect = lower value",0.75 (active) and 0.82 (active)
same,normalized growth,"locus YJL168C, strain set2, stronger effect = lower value",0.935 (inactive) and 0.981 (inactive)
same,normalized growth,"locus YJL187C, strain SWE1 (second series), stronger effect = lower value",0.553 (active) and 0.71 (active)
same,normalized growth,"locus YJL187C, strain SWE1, stronger effect = lower value",0.804 (active)
same,normalized growth,"locus YJR043C, strain POL32, stronger effect = lower value",0.594 (active) and 0.749 (active)

# — PubChem BioAssay AID1159580 (chemical genetic matrix, 2015)
